Test systems include SK-MEL-2 melanoma; EKVX NSCLC; SN12C renal; UO-31 renal; TK-10 renal; A498 renal; CCRF-CEM leukemia; MOLT-4 leukemia; SR leukemia; RPMI-8226 leukemia; OVCAR-8 ovarian; OVCAR-5 ovarian; OVCAR-4 ovarian; SK-OV-3 ovarian; IGROV1 ovarian; OVCAR-3 ovarian; HS 578T breast; NCI/ADR-RES ovarian; CAKI-1 renal.
Common to all, as to assay: NCI-60 one-dose screen, 48 h (100 = growth as untreated, 0 = no growth, -100 = all killed)
Conditions in all cases: 10 µM unless noted

In PubChem BioAssay (NCI) one finds growth data, which are given here for 9 compounds.

The structures appear in SMILES notation. This is part of a sample that, as a whole, favours compounds with a hit. Of some 83,000 tested, about 20% had one in any assay.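 Method: cells in 96-well plates; compound added at one concentration; 48 h incubation; percent growth measured; values under 10 scored active.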 Unmarked numbers belong to inactive results. Active and inactive are the calls of the source.

`CCN(CC)CCCC(C)NCc1ccccc1` (stereo not drawn): the growth in the experiment with SK-MEL-2 melanoma is 80.9%; in the experiment with EKVX NSCLC, 102%; with SN12C renal it was 102%; with UO-31 renal, 83.5%; with TK-10 renal, 83.6%; in the experiment on A498 renal, 105%. For the same compound, the growth was 120% in the experiment on CCRF-CEM leukemia; 110% in the experiment with MOLT-4 leukemia; 111% in the experiment with SR leukemia; 107% with RPMI-8226 leukemia; 93.7% with OVCAR-8 ovarian; 97.6% with OVCAR-5 ovarian. The growth was 105% in the experiment on OVCAR-4 ovarian; 118% with SK-OV-3 ovarian; 95.6% with IGROV1 ovarian; 104% in the experiment with OVCAR-3 ovarian; 115% in the experiment on HS 578T breast; 106% in the experiment on NCI/ADR-RES ovarian.

As for `CC(C)N(CCOC(=O)Nc1ccccc1Cl)C(C)C`, the growth in the experiment with SK-MEL-2 melanoma was 104%; with EKVX NSCLC, 99.7%; with SN12C renal it was 99.1%; with UO-31 renal it was 85.1%; with TK-10 renal, 108%; in the experiment with A498 renal, 109%. The growth in the experiment on MOLT-4 leukemia was 88.6%; in the experiment with SR leukemia it was 89.7%; in the experiment with RPMI-8226 leukemia it was 96%; in the experiment with OVCAR-5 ovarian it was 111%; with OVCAR-4 ovarian it was 119%; in the experiment on SK-OV-3 ovarian, 102%. Further, the growth with IGROV1 ovarian was 107%; in the experiment with OVCAR-3 ovarian, 112%; with HS 578T breast, 95.8%; in the experiment with NCI/ADR-RES ovarian, 105%.

For `CN1C[C@@H](c2ccc(Cl)cc2)[C@]2(NC(=S)N(c3ccc(F)c(Cl)c3)C2=O)[C@@]12C(=O)NC1C=CC(Cl)=C[C@H]12` (stereo partly drawn), the growth in the experiment with SK-MEL-2 melanoma is 53.3%; in the experiment on EKVX NSCLC, 50.7%; in the experiment on SN12C renal, -63.2% (active); with UO-31 renal it was 26.1%; in the experiment with TK-10 renal, 82%; in the experiment with A498 renal, 66.8%. The growth with CCRF-CEM leukemia is 6.69% (active); with MOLT-4 leukemia, 3.29% (active); in the experiment with SR leukemia, 0.495% (active); in the experiment with RPMI-8226 leukemia it was 2.67% (active); in the experiment on OVCAR-8 ovarian, 60%; in the experiment on OVCAR-5 ovarian, 52.8%. Moreover, the growth was 57% with OVCAR-4 ovarian; 80.7% in the experiment on SK-OV-3 ovarian; 41.9% in the experiment with IGROV1 ovarian; 48.5% in the experiment with OVCAR-3 ovarian; 77.6% in the experiment on HS 578T breast; 42% in the experiment on NCI/ADR-RES ovarian.

As to `CCCCOC(=O)c1ccc(NC(=O)C(C)N2CCOCC2)cc1` (stereo not drawn), the growth in the experiment on SK-MEL-2 melanoma was 90.6%; in the experiment with EKVX NSCLC it was 109%; in the experiment on SN12C renal, 104%; in the experiment with UO-31 renal, 88.3%; with TK-10 renal it was 97.2%; in the experiment with A498 renal, 99.5%. Besides, the growth was 72.4% in the experiment with CCRF-CEM leukemia; 94.9% in the experiment with MOLT-4 leukemia; 98.1% in the experiment on SR leukemia; 88.1% in the experiment with RPMI-8226 leukemia; 95.6% in the experiment on OVCAR-8 ovarian; 112% in the experiment on OVCAR-5 ovarian. Further, the growth with OVCAR-4 ovarian was 124%; in the experiment with SK-OV-3 ovarian, 109%; with IGROV1 ovarian, 103%; with HS 578T breast, 99%; in the experiment on NCI/ADR-RES ovarian it was 101%.

Take `CCCCNCC(=O)Nc1ccc(C(=O)OCC)cc1`: the growth in the experiment with SK-MEL-2 melanoma was 93%; in the experiment on EKVX NSCLC, 98.3%; in the experiment with SN12C renal, 104%; in the experiment on UO-31 renal it was 91.8%; in the experiment on TK-10 renal, 96.1%; with A498 renal, 101%. Further, the growth with CCRF-CEM leukemia is 79.4%; in the experiment on MOLT-4 leukemia, 80.7%; in the experiment with SR leukemia, 87%; in the experiment on RPMI-8226 leukemia, 94%; with OVCAR-8 ovarian it was 104%; in the experiment with OVCAR-5 ovarian, 109%. The growth with OVCAR-4 ovarian was 114%; with SK-OV-3 ovarian, 105%; in the experiment with OVCAR-3 ovarian, 113%; in the experiment on HS 578T breast it was 108%; in the experiment with NCI/ADR-RES ovarian it was 107%.

On to `COc1cc(-c2cc(-c3ccc(Nc4nc(Nc5ccccc5)nc(Nc5ccc(Cl)cc5)n4)cc3)nc(N)n2)cc(OC)c1OC`, for which the growth in the experiment on SK-MEL-2 melanoma is 59.5%; in the experiment on EKVX NSCLC, 59.4%; with SN12C renal, 70.7%; with UO-31 renal it was 43.1%; with TK-10 renal, 91.3%; with CAKI-1 renal, 60.7%. Besides, the growth with CCRF-CEM leukemia was 28.2%; with MOLT-4 leukemia, 38.4%; with RPMI-8226 leukemia it was 40.1%; in the experiment with OVCAR-8 ovarian, 60.1%; in the experiment on OVCAR-5 ovarian, 70%; in the experiment with OVCAR-4 ovarian, 49.9%. For the same compound, the growth in the experiment on SK-OV-3 ovarian was 113%; in the experiment with OVCAR-3 ovarian, 63.8%; with NCI/ADR-RES ovarian it was 50.9%.

As to `CCN(CC)CCOC(=O)Nc1ccccc1Cl`, the growth is 88.3% in the experiment on SK-MEL-2 melanoma; 106% with EKVX NSCLC; 103% in the experiment with SN12C renal; 80.4% with UO-31 renal; 86.1% in the experiment on TK-10 renal; 114% in the experiment with A498 renal. Also, the growth is 75.7% with CCRF-CEM leukemia; 94.7% with MOLT-4 leukemia; 102% in the experiment on SR leukemia; 88.8% in the experiment on RPMI-8226 leukemia; 104% in the experiment on OVCAR-8 ovarian; 110% in the experiment with OVCAR-5 ovarian. The growth in the experiment on OVCAR-4 ovarian is 120%; in the experiment on SK-OV-3 ovarian, 108%; in the experiment with IGROV1 ovarian, 101%; with OVCAR-3 ovarian, 108%; in the experiment on HS 578T breast, 109%; in the experiment on NCI/ADR-RES ovarian, 110%.

With `C=C1C(=O)O[C@H]2[C@H]1CC/C(C(=O)NCCCCCCCCNC(=O)/C1=C/CC[C@@]3(C)O[C@H]3[C@H]3OC(=O)C(=C)[C@@H]3CC1)=C\CC[C@@]1(C)O[C@@H]21`, the growth was 80.1% with SK-MEL-2 melanoma; 97.2% in the experiment on EKVX NSCLC; 76.2% with SN12C renal; 80.8% with UO-31 renal; 64.4% in the experiment on TK-10 renal; 107% with A498 renal. The growth in the experiment with CCRF-CEM leukemia is 4.79% (active); in the experiment with MOLT-4 leukemia, 15.2%; in the experiment on SR leukemia it was 20.2%; in the experiment on RPMI-8226 leukemia, 33.6%; in the experiment with OVCAR-8 ovarian, 93.4%; in the experiment on OVCAR-5 ovarian, 97.1%. Besides, the growth in the experiment on OVCAR-4 ovarian is 73.1%; with SK-OV-3 ovarian, 93.5%; in the experiment with HS 578T breast, 90.5%; with NCI/ADR-RES ovarian, 103%.

With `CCN(CC)CCNc1ccc(C)c2sc3cc(C)ccc3c(=O)c12`, the growth with SK-MEL-2 melanoma was 55.7%; in the experiment with EKVX NSCLC it was 81.3%; in the experiment on SN12C renal, 53.8%; with UO-31 renal, 41%; in the experiment on TK-10 renal, 57.9%; with A498 renal it was 84.8%. Besides, the growth in the experiment on CCRF-CEM leukemia is 34%; in the experiment on MOLT-4 leukemia, 30.6%; in the experiment on SR leukemia, 6.89% (active); in the experiment with RPMI-8226 leukemia, 10.4%; in the experiment on OVCAR-8 ovarian it was 57%; with OVCAR-5 ovarian, 79.5%. Moreover, the growth was 85.3% in the experiment on OVCAR-4 ovarian; 74.8% in the experiment with SK-OV-3 ovarian; 52.4% in the experiment on IGROV1 ovarian; 76.6% in the experiment on OVCAR-3 ovarian; 73% in the experiment with HS 578T breast; 59.2% in the experiment with NCI/ADR-RES ovarian.
